Data published in PubChem BioAssay (Tox21).
Values without a mark were called inactive. Inconclusive results are not listed. Entries that show only a call come without a potency. Activity calls are given as the source filed them. Unless noted, calls follow the shape of the dose curve; as a rule, active = well fitted curve in the direction sought with a large enough effect in the repeat runs; inconclusive = weak or mixed curves; inactive = no such curve, though single readings can be large; an effect the other way counts as inactive or inconclusive.

What was measured:
[1] = qHTS assay to identify small molecule agonists of the hypoxia (HIF-1) signaling pathway - cell viability counter screen (AID 1224844; calls by dose curve; also: nearly all actives have a fitted effect of over 50% in size)
Outline: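 In this counter screen, HRE-bla ME-180 cell viability after 17 hrs of compound exposure at 37C was read by CellTiter-Glo luminescence, multiplexed with the beta-lactamase reporter measurement.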

[2] = qHTS assay to identify small molecule agonists of H2AX (AID 1224845; active = well fitted activation curve with a large enough effect in the signal ratio in the repeat runs, not every such curve was filed as active; the % refers to the signal ratio)
Outline: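 Phospho-H2AX Ser139 measured by HTRF (ex 320 nm; em 665 and 620 nm) after 24 hr antibody incubation. Compounds, 15 concentrations, 0.76% DMSO, were applied to CHO-K1 cells for 3hr at 37C before lysis.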

[3] = qHTS assay to identify small molecule agonists of the hypoxia (HIF-1) signaling pathway (AID 1224846; active = well fitted activation curve with a large enough effect in the signal ratio in the repeat runs, not every such curve was filed as active; the % refers to the signal ratio)
Outline: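 ME-180 HRE-bla reporter cells; compounds in DMSO, 17 h at 37C; read-out beta-lactamase via CCF4-AM FRET.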

[4] = qHTS assay to identify small molecule agonists of H2AX - cell viability counter screen (AID 1224847; calls by dose curve; also: nearly all actives have a fitted effect of over 30% in size; also: potency is read from the fitted curve at half-maximal effect)
Outline: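 Quantitative HTS viability measurement: CHO-K1 wild-type cells in serum (10% FBS) medium, short 3 hr drug exposure at 37C with 0.76% DMSO, CellTiter-Glo luminescent detection.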

[5] = qHTS RealTime-Glo MT Cell Viability Assay in HepG2 cells - 24 hour (AID 1224867); also: nearly all actives have a fitted effect of over 50% in size
Outline: (§1)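 qHTS, HepG2, 600 cells/well, RealTime-Glo (NanoLuc + prosubstrate) added with cells; 5 h preincubation; DMSO compound addition; 37 C; luminescence at 0/8/16/24/32/40 h.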

[6] = qHTS RealTime-Glo MT Cell Viability Assay in HEK293 cells - 32 hour (AID 1224868); also: top concentration of the series differs between compounds; nearly all actives have a fitted effect of over 50% in size
Outline: (§2)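 Assay medium contained NanoLuc luciferase plus cell-permeant prosubstrate, added with HEK293 cells at 600 cells/well. After 5 h at 37 C/5% CO2 compounds were added; plates stayed at 37 C for 40 h with serial luminescence reads.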

[7] = A CellTox Green Cytotoxicity Assay to monitor cytotoxicity in HEK293 cells - 0 hour (AID 1224869); also: nearly all actives have a fitted effect of over 50% in size
Outline: (§3)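 Real-time, in one plate: 600 HEK293 cells/well with dead-cell DNA dye, pinned compound after 5 h, 37 C incubation over 40 h; viable cells give no appreciable fluorescence.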

[8] = qHTS RealTime-Glo MT Cell Viability Assay in HepG2 cells - 40 hour (AID 1224870); also: nearly all actives have a fitted effect of over 50% in size
Outline: (§4)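 Real-time viability: cells seeded at 600 per well together with NanoLuc and cell-permeant prosubstrate, compounds added after 5 h incubation. Luminescence tracked at 0, 8, 16, 24, 32 and 40 h of exposure.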

[9] = A CellTox Green Cytotoxicity Assay to monitor cytotoxicity in HEK293 cells - 40 hour (AID 1224871); also: nearly all actives have a fitted effect of over 45% in size
Outline: as §3

[10] = qHTS RealTime-Glo MT Cell Viability Assay in HEK293 cells - 40 hour (AID 1224874); conditions: RealTime-Glo luminescence; max response: hits give low values; also: nearly all actives have a fitted effect of over 50% in size
Outline: (§5)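 Kinetic, non-lysing viability readout. Seed HEK293 (600/well) with reagent, incubate 5 h at 37 C/5% CO2, pin 23 nL compound in DMSO, incubate at 37 C, read luminescence at 0, 8, 16, 24, 32, 40 h.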

[11] = A CellTox Green Cytotoxicity Assay to monitor cytotoxicity in HEK293 cells - 24 hour (AID 1224875); also: nearly all actives have a fitted effect of over 45% in size
Outline: as §3

[12] = A CellTox Green Cytotoxicity Assay to monitor cytotoxicity in HepG2 cells - 16 hour (AID 1224876); also: nearly all actives have a fitted effect of over 45% in size
Outline: (§6)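 Cytotoxicity was tracked as dead-cell DNA fluorescence in HepG2 cells treated with test compounds at 37 C; each time-point value comes from one kinetic series spanning 0, 8, 16, 24, 32 and 40 h.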

[13] = qHTS RealTime-Glo MT Cell Viability Assay in HepG2 cells - 32 hour (AID 1224877); also: nearly all actives have a fitted effect of over 55% in size
Outline: as §1

[14] = qHTS RealTime-Glo MT Cell Viability Assay in HEK293 cells - 0 hour (AID 1224880); also: top concentration of the series differs between compounds; nearly all actives have a fitted effect of over 45% in size
Outline: as §5

[15] = qHTS RealTime-Glo MT Cell Viability Assay in HEK293 cells - 16 hour (AID 1224872)
Outline: as §2

[16] = qHTS RealTime-Glo MT Cell Viability Assay in HepG2 cells - 8 hour (AID 1224873); also: nearly all actives have a fitted effect of over 55% in size
Outline: as §4

[17] = A CellTox Green Cytotoxicity Assay to monitor cytotoxicity in HepG2 cells - 24 hour (AID 1224878); also: nearly all actives have a fitted effect of over 45% in size
Outline: as §6

[18] = A CellTox Green Cytotoxicity Assay to monitor cytotoxicity in HepG2 cells - 40 hour (AID 1224879); also: nearly all actives have a fitted effect of over 40% in size
Outline: as §6

[19] = qHTS assay to identify small molecule antagonists of the estrogen related receptor (ERR) signaling pathway from Tox21 library (AID 1224848); also: nearly all actives have a fitted effect of over 50% in size
Outline: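 ERR cell line, 2,000 cells/well. 6 h settle, then compound (DMSO) added; 18 h at 37 C; ONE-Glo luminescence after 30 min RT.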

[20] = qHTS assay to identify small molecule agonists of the estrogen related receptor (ERR) signaling pathway from Tox21 library (AID 1224849; calls by dose curve; also: nearly all actives have a fitted effect of over 15% in size); conditions: ERR reporter cell line, ONE-Glo luciferase, 18 h; at 92.4 µM (top of the series) unless noted
Outline: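 Luciferase activity in ERR pathway reporter cells served as the agonist readout; exposure lasted 18 h at 37 C, with ONE-Glo detection after 30 min at room temperature.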

Compound | Potency [1] | Potency [2] | outcome [3] | Potency [4] | Potency [5] | Potency [6] | Potency [7] | Potency [8] | Potency [9] | max response [10] [%] | Potency [11] | Potency [12] | Potency [13] | outcome [14] | Potency [15] | Potency [16] | Potency [17] | Potency [18] | Potency [19] | activity change, positive = activation [20]
O=C(N[C@H]1CN2CCC1CC2)c1cc2ccoc2cn1 | inactive | inactive | inactive | inactive | inactive | inactive | inactive | inactive | inactive | 8.57 | inactive | inactive | inactive | inactive |  |  |  |  |  | 
O=C(O)c1ccc2[nH]cc(CCCCN3CC=C(c4ccccc4)CC3)c2c1 | inactive | inactive | inactive | inactive | inactive | inactive | inactive |  | inactive | -1.51 | inactive | inactive | inactive | inactive | inactive | inactive | inactive | inactive |  | 
CC(C)NCC(O)c1ccc(N)c(C#N)c1 (configuration not stated) | inactive | inactive | inactive | inactive | inactive | inactive | inactive | inactive | inactive | 2.86 | inactive | inactive | inactive | inactive | inactive |  | inactive | inactive |  | 
c1coc(-c2nc3ccccc3[nH]2)c1 | inactive | inactive | inactive | 80 µM (active) | inactive |  | inactive | inactive | inactive |  | inactive | inactive | inactive | inactive |  | inactive | inactive | inactive |  | 
COP(N)(=S)Oc1ccccc1C(=O)OC(C)C (configuration not stated) | inactive | inactive | inactive | inactive |  | inactive | inactive | inactive | inactive | -8.89 |  | inactive | inactive | inactive | inactive | inactive | inactive | inactive |  | 
O=C(Nc1ccccc1)c1ccccc1I | inactive | inactive | inactive |  | inactive | inactive | inactive | inactive | inactive | -14.8 | inactive | inactive | inactive | inactive | inactive | inactive | inactive | inactive |  | 
C[C@]1(O)CC[C@H]2[C@@H]3CCC4=CC(=O)CC[C@]4(C)[C@@]3(F)[C@@H](O)C[C@@]21C | inactive | inactive | inactive | inactive |  | inactive | inactive | inactive | inactive |  |  | inactive | inactive |  | inactive | inactive | inactive | inactive |  | 
C[C@@H]1CN(C2CCC(C#N)(c3ccc(F)cc3)CC2)CC[C@]1(C(=O)O)c1ccccc1 (some centres not stated) | inactive | inactive |  | inactive |  | inactive | inactive | inactive | inactive | 2.36 | inactive | inactive | inactive | inactive |  | inactive | inactive | inactive | inactive | 0.0799% [at 42.5 µM]
